Source: PubChem BioAssay (EPA / NIEHS)
Calls of active or inactive are those of the source. The calls were made as follows: active = hit-call score of the fitted dose curve at least 0.9, where 1 is the maximum; inactive = score below 0.9.

Legend:
[1] = ATG_GLI_CIS: Attagene CIS-FACTORIAL HepG2 Assay for human Zinc Finger Protein GLI1 (AID 2282945); settings: HepG2, Attagene cis-factorial reporter mRNA, GLI element; actives raise or lower the signal
Method in brief: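 Transiently transfected HepG2 cells report endogenous transcription factor activity via cis-element-driven reporter units. After 24 h compound exposure, reporter mRNA was measured by RT-PCR with capillary electrophoresis; bidirectional fitting against DMSO baseline.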

[2] = ATG_GRE_CIS: Attagene CIS-FACTORIAL HepG2 Assay for human Glucocorticoid Response Elements (GRE) (AID 2282947); settings: HepG2 GRE cis-reporter, Attagene multiplex mRNA; actives raise or lower the signal
Method in brief: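 Endogenous transcription factor activity is read through cis-element reporter constructs transiently transfected into HepG2 cells. After 24 h treatment, labelled RT-PCR products are resolved by capillary electrophoresis; DMSO sets baseline for bidirectional curve fitting.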

[3] = ATG_ISRE_CIS: Attagene CIS-FACTORIAL HepG2 Assay for human Interferon Regulatory Factor 1 (IRF1) binding to an Interferon-Stimulated Response Element (ISRE) (AID 2282948); settings: HepG2 ISRE cis-reporter (Attagene), mRNA transcription readout; actives raise or lower the signal
Method in brief: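 Cell-based cis-reporter assay; HepG2; 24 h exposure; reporter mRNA by RT-PCR plus capillary electrophoresis fluorescence; activity in either direction scored relative to DMSO.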

[4] = ATG_M_32_CIS: Attagene CIS-FACTORIAL HepG2 Assay for M32 Transcription Factor (Internal Marker) (AID 2282949); settings: HepG2 Attagene cis-factorial M32 reporter, mRNA; actives raise or lower the signal;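 also: background control marker of the multiplexed CIS panel rather than a real target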
Method in brief: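 Internal background marker read-out: RT-PCR/capillary electrophoresis fluorescence of reporter transcripts from transiently transfected HepG2 cells after 24 h chemical exposure. Activity fitted bidirectionally relative to DMSO negative control.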

[5] = ATG_M_06_CIS: Attagene CIS-FACTORIAL HepG2 Assay for M06 Transcription Factor (Internal Marker) (AID 2282950); settings: HepG2 Attagene CIS-FACTORIAL M06 internal marker reporter; actives raise or lower the signal
Method in brief: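 Steps: transfect HepG2 with multiplexed cis-element reporter constructs; dose chemical 24 h; extract RNA with DNase treatment; reverse-transcribe, PCR-amplify, 6-FAM label, HpaI digest; separate fragments by capillary electrophoresis. Activity fitted both directions versus DMSO.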

[6] = target: Hypoxia-inducible factor 1-alpha (Homo sapiens) (UniProt Q16665); assay: ATG_HIF1a_CIS: Attagene CIS-FACTORIAL HepG2 Assay for human Hypoxia Inducible Factor 1 (HIF1A) (AID 2282951); settings: HepG2 Attagene cis-factorial HIF1a reporter transcription; actives raise or lower the signal
Sequence of Hypoxia-inducible factor 1-alpha (Homo sapiens) (Q16665 whole entry, looked up): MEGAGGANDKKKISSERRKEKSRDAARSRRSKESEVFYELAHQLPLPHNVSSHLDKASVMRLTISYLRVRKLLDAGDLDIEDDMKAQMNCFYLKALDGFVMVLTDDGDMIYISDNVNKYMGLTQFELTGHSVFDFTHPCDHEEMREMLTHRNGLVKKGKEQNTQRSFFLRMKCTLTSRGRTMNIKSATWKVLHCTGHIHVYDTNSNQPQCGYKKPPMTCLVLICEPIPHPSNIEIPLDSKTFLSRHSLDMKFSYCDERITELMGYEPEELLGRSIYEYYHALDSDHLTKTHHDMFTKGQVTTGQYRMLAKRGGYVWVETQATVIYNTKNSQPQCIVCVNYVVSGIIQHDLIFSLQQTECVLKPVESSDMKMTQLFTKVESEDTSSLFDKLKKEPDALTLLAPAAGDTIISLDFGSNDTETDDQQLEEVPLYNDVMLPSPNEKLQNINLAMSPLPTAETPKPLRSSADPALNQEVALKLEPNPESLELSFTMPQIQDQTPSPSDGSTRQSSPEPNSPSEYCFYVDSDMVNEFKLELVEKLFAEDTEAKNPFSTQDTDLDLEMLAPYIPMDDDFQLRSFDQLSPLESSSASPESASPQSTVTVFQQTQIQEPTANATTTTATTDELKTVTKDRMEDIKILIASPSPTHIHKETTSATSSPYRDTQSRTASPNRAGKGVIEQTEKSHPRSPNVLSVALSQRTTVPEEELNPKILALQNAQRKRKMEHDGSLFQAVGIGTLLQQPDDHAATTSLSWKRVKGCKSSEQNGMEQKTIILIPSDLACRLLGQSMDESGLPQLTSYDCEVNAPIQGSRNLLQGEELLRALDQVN
Method in brief: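 In this multiplexed cell assay, HepG2 cells bearing transfected cis reporters are dosed for 24 h and reporter mRNA is read by RT-PCR plus capillary electrophoresis; signal increases and decreases are both scored against DMSO.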

[7] = target: Hepatocyte nuclear factor 6 (Homo sapiens) (UniProt Q9UBC0); assay: ATG_HNF6_CIS: Attagene CIS-FACTORIAL HepG2 Assay for human Hepatocyte Nuclear Factor 6 (HNF6) (AID 2282952); settings: HepG2 Attagene cis-factorial HNF6 reporter transcription; actives raise or lower the signal
Sequence of Hepatocyte nuclear factor 6 (Homo sapiens) (Q9UBC0 whole entry, looked up, the tested form may be a part): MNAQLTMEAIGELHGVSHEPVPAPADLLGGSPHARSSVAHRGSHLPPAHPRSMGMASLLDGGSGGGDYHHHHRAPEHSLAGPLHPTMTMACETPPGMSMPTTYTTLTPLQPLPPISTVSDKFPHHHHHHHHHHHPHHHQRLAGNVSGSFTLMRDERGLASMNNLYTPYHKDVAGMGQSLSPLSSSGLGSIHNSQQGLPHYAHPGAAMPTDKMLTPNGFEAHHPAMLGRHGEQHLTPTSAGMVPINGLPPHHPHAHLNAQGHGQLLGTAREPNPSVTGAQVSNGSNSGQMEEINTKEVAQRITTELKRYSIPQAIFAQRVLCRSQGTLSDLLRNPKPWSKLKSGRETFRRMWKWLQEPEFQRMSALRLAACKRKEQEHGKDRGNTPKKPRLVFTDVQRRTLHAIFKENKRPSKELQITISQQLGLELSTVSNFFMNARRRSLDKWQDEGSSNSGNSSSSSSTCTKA
Method in brief: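 Reporter mRNA induction or loss in HepG2 after 24 h exposure; transient cis-MRTU transfection; fragments quantified by capillary electrophoresis; bidirectional analysis, DMSO as negative control.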

[8] = ATG_MRE_CIS: Attagene CIS-FACTORIAL HepG2 Assay for human Metal Responsive Element (MRE) (AID 2282954); settings: HepG2 MRE cis-reporter transcription, Attagene multiplex; actives raise or lower the signal
Method in brief: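 Fluorescent reporter fragments separated by capillary electrophoresis give mRNA induction for the MRE unit after 24 h treatment of transfected HepG2 cells. Endogenous transcription-factor activity is read; DMSO serves as negative control and baseline.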

[9] = target: Paired box protein Pax-6 (Homo sapiens) (UniProt P26367); assay: ATG_Pax6_CIS: Attagene CIS-FACTORIAL HepG2 Assay for human Paired Box 6 (PAX6) (AID 2282956); settings: HepG2 CIS-FACTORIAL PAX6 reporter transcription, RNA readout; actives raise or lower the signal
Sequence of Paired box protein Pax-6 (Homo sapiens) (P26367 whole entry, looked up): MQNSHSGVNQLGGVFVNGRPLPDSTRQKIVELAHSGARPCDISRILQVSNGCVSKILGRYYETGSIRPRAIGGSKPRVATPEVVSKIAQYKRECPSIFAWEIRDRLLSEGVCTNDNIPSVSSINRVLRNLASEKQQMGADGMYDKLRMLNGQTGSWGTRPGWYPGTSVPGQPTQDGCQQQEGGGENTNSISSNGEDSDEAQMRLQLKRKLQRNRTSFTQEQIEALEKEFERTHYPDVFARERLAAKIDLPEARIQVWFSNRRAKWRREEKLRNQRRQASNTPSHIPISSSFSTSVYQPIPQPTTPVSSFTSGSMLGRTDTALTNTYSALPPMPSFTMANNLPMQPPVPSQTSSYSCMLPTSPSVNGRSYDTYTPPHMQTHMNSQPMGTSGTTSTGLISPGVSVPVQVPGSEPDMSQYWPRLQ
Method in brief: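 Multiplexed cis-reporter HepG2 system; 24 h treatment; reporter mRNA read by RT-PCR/CE fluorescence; bidirectional fit vs DMSO.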

[10] = ATG_PXRE_CIS: Attagene CIS-FACTORIAL HepG2 Assay for human Pregnane X Receptor Element (PXRE) (AID 2282957); settings: HepG2 Attagene CIS-FACTORIAL PXRE reporter, mRNA; actives raise or lower the signal
Method in brief: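 Transiently transfected HepG2 cells were dosed and incubated for 24 h. RNA was then isolated, DNase-treated, reverse-transcribed and reporter sequences amplified. Labeled, HpaI-digested fragments were quantified by capillary electrophoresis against DMSO.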

[11] = ATG_PPRE_CIS: Attagene CIS-FACTORIAL HepG2 Assay for human Peroxisome Proliferator-activated Response Element (PPRE) (AID 2282958); settings: HepG2 PPRE cis-element reporter, Attagene transcription factor profiling; actives raise or lower the signal
Method in brief: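 Multiplexed reporter transcription units under cis-regulatory promoters were transfected into HepG2 cells to capture endogenous factor activity. A 24 h incubation preceded RNA isolation and fluorescent RT-PCR fragment analysis.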

[12] = ATG_RORE_CIS: Attagene CIS-FACTORIAL HepG2 Assay for human RAR-related Orphan Receptor Element (RORE) (AID 2282959); settings: HepG2 Attagene cis-factorial RORE reporter, mRNA; actives raise or lower the signal
Method in brief: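 Fluorescence intensity of reporter-specific cDNA fragments, separated by capillary electrophoresis, gives the signal. Source: HepG2 liver cells transiently transfected with cis-element reporters and exposed 24 h; DMSO-normalized bidirectional fit.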

[13] = target: Transcription factor Sp1 (Homo sapiens) (UniProt P08047); assay: ATG_Sp1_CIS: Attagene CIS-FACTORIAL HepG2 Assay for human Specificity Protein 1 (Sp1) (AID 2282961); settings: HepG2 Sp1 cis-reporter transcription, actives raise or lower the signal
Sequence of Transcription factor Sp1 (Homo sapiens) (P08047 whole entry, looked up): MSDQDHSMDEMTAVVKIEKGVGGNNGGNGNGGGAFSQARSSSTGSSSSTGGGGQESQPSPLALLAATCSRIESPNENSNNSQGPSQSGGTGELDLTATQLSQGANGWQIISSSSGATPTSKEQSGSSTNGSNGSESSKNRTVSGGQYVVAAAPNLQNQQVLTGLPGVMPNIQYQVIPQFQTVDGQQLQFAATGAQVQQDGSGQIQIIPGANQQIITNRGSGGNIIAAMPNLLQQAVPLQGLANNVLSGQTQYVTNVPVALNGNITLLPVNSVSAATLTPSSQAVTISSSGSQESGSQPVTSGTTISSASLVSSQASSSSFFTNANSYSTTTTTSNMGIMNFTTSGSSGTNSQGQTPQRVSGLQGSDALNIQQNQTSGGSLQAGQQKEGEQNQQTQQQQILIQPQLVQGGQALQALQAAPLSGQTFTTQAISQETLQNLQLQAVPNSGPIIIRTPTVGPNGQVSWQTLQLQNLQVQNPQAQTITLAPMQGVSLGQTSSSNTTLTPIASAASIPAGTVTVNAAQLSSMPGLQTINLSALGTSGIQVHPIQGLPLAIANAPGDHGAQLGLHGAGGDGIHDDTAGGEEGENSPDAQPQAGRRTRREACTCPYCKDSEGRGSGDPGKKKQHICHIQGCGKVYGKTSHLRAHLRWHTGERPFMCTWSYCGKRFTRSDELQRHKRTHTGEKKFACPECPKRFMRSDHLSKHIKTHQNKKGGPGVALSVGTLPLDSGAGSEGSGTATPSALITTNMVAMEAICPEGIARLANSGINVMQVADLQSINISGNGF
Method in brief: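 Sp1-driven reporter mRNA, read as capillary electrophoresis fluorescence after RT-PCR, in transiently transfected HepG2 cells dosed for 24 h; signal change in either direction relative to DMSO.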

[14] = ATG_SREBP_CIS: Attagene CIS-FACTORIAL HepG2 Assay for human Sterol Regulatory Element Binding (SREBP) (AID 2282962); settings: HepG2 Attagene cis-factorial SREBP reporter, mRNA; actives raise or lower the signal
Method in brief: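 mRNA induction of transfected cis-promoter reporters in HepG2 cells, 24 h post-dose. Detection: RT-PCR with 6-FAM-labelled products, HpaI digest, capillary electrophoresis. DMSO served as negative control and baseline.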

[15] = ATG_TA_CIS: Attagene CIS-FACTORIAL HepG2 Assay for human TA Basal Promoter (AID 2282964); settings: HepG2 Attagene CIS-factorial TA basal promoter reporter; actives raise or lower the signal
Method in brief: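 Steps: transfect HepG2 with MRTUs; dose 24 h; isolate RNA, DNase-treat, reverse-transcribe; PCR and FAM-label reporter cDNA; digest with HpaI 2h at 37 C; run capillary electrophoresis. Activity fitted both directions against DMSO.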

[16] = target: Heat shock factor protein 1 (Homo sapiens) (UniProt Q00613); assay: ATG_HSE_CIS: Attagene CIS-FACTORIAL HepG2 Assay for human Heat Shock Transcription Factor 1 (HSE) (AID 2282953); settings: HepG2 HSE cis-reporter, Attagene RNA transcription; actives raise or lower the signal
Sequence of Heat shock factor protein 1 (Homo sapiens) (Q00613 whole entry, looked up, the tested form may be a part): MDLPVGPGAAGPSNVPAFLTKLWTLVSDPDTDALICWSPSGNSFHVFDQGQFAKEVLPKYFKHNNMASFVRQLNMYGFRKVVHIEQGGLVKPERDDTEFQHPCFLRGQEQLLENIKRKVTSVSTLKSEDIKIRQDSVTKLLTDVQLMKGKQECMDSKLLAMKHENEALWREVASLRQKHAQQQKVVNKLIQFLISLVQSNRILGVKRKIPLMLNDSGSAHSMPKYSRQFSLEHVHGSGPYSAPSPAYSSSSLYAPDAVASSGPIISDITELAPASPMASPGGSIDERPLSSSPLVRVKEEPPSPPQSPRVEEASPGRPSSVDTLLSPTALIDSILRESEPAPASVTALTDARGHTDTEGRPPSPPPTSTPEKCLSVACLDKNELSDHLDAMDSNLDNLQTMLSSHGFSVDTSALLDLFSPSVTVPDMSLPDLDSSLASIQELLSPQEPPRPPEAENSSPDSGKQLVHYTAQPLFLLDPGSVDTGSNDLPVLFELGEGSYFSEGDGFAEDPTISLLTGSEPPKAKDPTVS
Method in brief: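 Cells were transfected with cis-element-driven reporter constructs, dosed for 24 h, then total RNA was reverse-transcribed and reporter cDNA amplified, FAM-labelled and digested with HpaI. Fragments were resolved by capillary electrophoresis; gain or loss was fitted against DMSO.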

[17] = ATG_PBREM_CIS: Attagene CIS-FACTORIAL HepG2 Assay for human Phenobarbital-responsive Enhancer Module (PBREM) (AID 2282955); settings: HepG2 PBREM cis-reporter, Attagene multiplexed transcription; actives raise or lower the signal
Method in brief: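 After a 24 h incubation with test chemical, transfected HepG2 cells yield total RNA; reporter-specific RT-PCR products are fluorescently labelled, HpaI-digested and resolved by capillary electrophoresis against ROX size standards.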

[18] = ATG_Sox_CIS: Attagene CIS-FACTORIAL HepG2 Assay for human SRY-box transcription factor (SOX) (AID 2282960); settings: HepG2 Attagene cis-factorial SOX reporter, mRNA; actives raise or lower the signal
Method in brief: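 After 24 h of chemical treatment, transfected HepG2 reporter cells are lysed for total RNA. Transcript levels come from RT-PCR with labelled primer extension and capillary electrophoresis, analysed bidirectionally versus DMSO.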

[19] = target: Signal transducer and activator of transcription 3 (Homo sapiens) (UniProt P40763); assay: ATG_STAT3_CIS: Attagene CIS-FACTORIAL HepG2 Assay for human Signal Transducer and Activator of Transcription 3 (STAT3) (AID 2282963); settings: HepG2, Attagene cis-factorial STAT3 reporter transcription; actives raise or lower the signal
Sequence of Signal transducer and activator of transcription 3 (Homo sapiens) (P40763 whole entry, looked up): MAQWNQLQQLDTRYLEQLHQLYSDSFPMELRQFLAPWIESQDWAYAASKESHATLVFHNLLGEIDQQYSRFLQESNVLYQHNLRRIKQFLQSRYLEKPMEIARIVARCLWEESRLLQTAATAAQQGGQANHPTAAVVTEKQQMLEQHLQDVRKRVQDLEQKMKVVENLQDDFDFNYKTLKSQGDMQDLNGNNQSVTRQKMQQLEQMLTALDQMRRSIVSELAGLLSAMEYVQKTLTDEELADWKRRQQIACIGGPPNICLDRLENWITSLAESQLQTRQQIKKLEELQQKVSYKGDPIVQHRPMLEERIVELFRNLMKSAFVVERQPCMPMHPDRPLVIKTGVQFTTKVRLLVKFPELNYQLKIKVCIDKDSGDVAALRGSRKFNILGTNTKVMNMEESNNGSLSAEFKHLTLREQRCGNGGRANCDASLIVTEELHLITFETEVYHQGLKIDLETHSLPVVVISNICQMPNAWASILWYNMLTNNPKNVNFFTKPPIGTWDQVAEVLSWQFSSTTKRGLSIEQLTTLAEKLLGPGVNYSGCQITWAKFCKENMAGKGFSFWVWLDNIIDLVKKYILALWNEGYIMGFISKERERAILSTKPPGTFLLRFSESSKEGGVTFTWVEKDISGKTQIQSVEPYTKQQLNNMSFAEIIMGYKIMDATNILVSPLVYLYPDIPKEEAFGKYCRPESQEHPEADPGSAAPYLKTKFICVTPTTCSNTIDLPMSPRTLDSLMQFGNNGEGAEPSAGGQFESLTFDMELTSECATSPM
Method in brief: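 Values derive from bidirectional fits relative to DMSO of reporter mRNA levels, measured by RT-PCR with capillary electrophoresis, in HepG2 cells carrying transiently transfected cis-regulated reporter units and exposed 24 h.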

Measured: AC50

CC(=O)OCc1ccccc1
not listed: [16] | [17] | [18] | [19]
inactive: all other assays above

O=C(O[C@@H]1Cc2c(O)cc(O)cc2O[C@@H]1c1cc(O)c(O)c(O)c1)c1cc(O)c(O)c(O)c1
active: [6] 26.8 µM
not listed: [8] | [11] | [12] | [19]
inactive: all other assays above

COC(=O)C=Cc1ccccc1
not listed: [8] | [10] | [18]
inactive: all other assays above

CCCCCCO
not listed: [8] | [9] | [11]
inactive: all other assays above

CCOC(=O)OC(=O)OCC
not listed: [11] | [12] | [17]
inactive: all other assays above

CC1(C)CCC[C@]2(C)[C@H]3CC(=O)O[C@]3(C)CC[C@@H]12
active: [10] 3.61 µM | [14] 32.3 µM
not listed: [16] | [19]
inactive: all other assays above

CCC1(C)C(=O)N(Cl)C(=O)N1Cl (stereo not given)
active: [3] 49.4 µM | [16] 52.1 µM | [9] 49.8 µM | [10] 58.6 µM | [18] 37.9 µM
not listed: [8] | [12]
inactive: all other assays above

OCCCc1ccccc1
not listed: [8]
inactive: all other assays above

C=CCOC(=O)c1ccc(C(=O)OCC=C)c(C(=O)OCC=C)c1
active: [10] 21 µM | [11] 14.8 µM | [12] 32.5 µM
not listed: [16]
inactive: all other assays above

O=C1CCCCCCCCCCCN1
active: [10] 8.77 µM
not listed: [11] | [17]
inactive: all other assays above

CC1(C)[C@@H]2CC[C@@]1(C)C(=O)C2
not listed: [8] | [11] | [19]
inactive: all other assays above

C=C(C)C(=O)OCCOC(=O)C(=C)C
not listed: [8] | [10] | [17]
inactive: all other assays above

CC(C)CC(=O)OCc1ccccc1
not listed: [8] | [9] | [18]
inactive: all other assays above

C=CC(C)(O)CC/C=C(\C)CC (stereo not given)
active: [10] 4.25 µM
not listed: [9] | [17]
inactive: all other assays above

CC(C)CCCCCOC(=O)CS
not listed: [10] | [11] | [17] | [19]
inactive: all other assays above

C=CCCCCCCCCOC(C)=O
not listed: [8] | [11] | [17]
inactive: all other assays above

O=C(O)c1ccc2c(c1)C(=O)OC2=O
not listed: [10] | [11] | [12] | [15] | [17]
inactive: all other assays above
